Compound activity: PubChem, several laboratories
A selection: hits, their analogues and other compounds. The true share with any hit is near 2.2%.
m5-HT2A agonist – mouse Htr2a agonists via beta-arrestin recruitment, primary screen, cell-based, luminescence | CHO-K1 mHTR2A beta-arrestin complementation; percent of 30 µM serotonin response | 5-hydroxytryptamine receptor 2A (Mus musculus), P35363 | activation, % at 7.6 µM | AID 624169, 2012 | hit rate 0.66% among 360,000;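 active means activation above a run cutoff, the mean activation of all tested compounds plus 3 SD, cut at about 14% in these data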
VLA-4 inh – inhibition in human VLA-4 binding assay, primary screen, VLA-4 allosteric modulator project, MLPCN library, flow cytometry, VLA-4 expressing cells; Integrin alpha-4 (Homo sapiens), P13612; ligand binding flow cytometry; inhibition, % (about 7 µM as worked out from the volumes in the protocol); hit rate 0.2% among 330,000; in the data active means inhibition above about 50%
Exocytosis inh – LAMP-1 surface exposure blockers, TALL-104 cells – cell-based, flow cytometry, MLPCN library, primary screen | hit rate 0.66% among 360,000 | TALL-104 LAMP-1 surface exposure; cells stimulated with thapsigargin and PMA | inhibition, % at 10 µM;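 active means inhibition above about 55%, limit read from the data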
V-ATPase pHluor – regulators of yeast V-ATPase proton pumping, primary screen, pHLuorin cytosolic pH fluorescence; S. cerevisiae; response, % at 10 µM; AID 504577, 2011; hit rate 0.37% among 350,000; in the data active means response mostly above about 7.3%, no sharp cut-off; inactive means mostly below about 5.4%; further: actives read high
JMJD2C inh – inhibitors of GASC-1 histone demethylase, primary screen, biochemical, fluorescence, DELFIA europium | Lysine-specific demethylase 4C (Homo sapiens), Q9H3R0 | GST-JMJD2C(1-420) H3K9me3 demethylation | inhibition, % at 2.35 µM | hit rate 0.069% among 330,000;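 active means more than half of a compound's replicate wells show inhibition beyond 50%, single wells judged on their own value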;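 further: signal counts dimethyl H3K9 product captured on neutravidin plate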
MEX-5 binding – MEX-5 zinc finger RNA-binding disruptors – biochemical, C. elegans, fluorescence polarization, MLPCN library, primary screen; Zinc finger protein mex-5 (Caenorhabditis elegans), Q9XUB2; MEX-5/FITC-TCR2 RNA binding; hits give low values; activity score (negative = inhibition of binding), % at 10 µM; hit rate 0.38% among 300,000;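 active means inhibition past about -25% in most replicates, and total fluorescence under double the plate's negative control median, limit read from the data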
Target sequence (Q9XUB2 whole entry, looked up): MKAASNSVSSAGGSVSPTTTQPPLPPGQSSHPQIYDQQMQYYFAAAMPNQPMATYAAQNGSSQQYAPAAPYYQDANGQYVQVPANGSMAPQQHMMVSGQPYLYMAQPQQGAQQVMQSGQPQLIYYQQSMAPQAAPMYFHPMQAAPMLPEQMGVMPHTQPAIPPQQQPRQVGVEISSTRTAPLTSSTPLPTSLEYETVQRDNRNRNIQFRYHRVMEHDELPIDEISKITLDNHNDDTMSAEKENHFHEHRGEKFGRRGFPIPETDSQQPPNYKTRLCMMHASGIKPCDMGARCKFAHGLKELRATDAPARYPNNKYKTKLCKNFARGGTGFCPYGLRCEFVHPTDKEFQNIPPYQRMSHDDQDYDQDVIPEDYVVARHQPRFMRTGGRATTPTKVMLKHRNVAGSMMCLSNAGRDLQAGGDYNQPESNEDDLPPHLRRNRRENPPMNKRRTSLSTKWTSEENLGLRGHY
MOR ag counter – OPRM1 agonists via beta-arrestin recruitment, confirmation, counter-screen for mouse HTR2A agonist project, cell-based, luminescence, single concentration; shares compounds with m5-HT2A agonist; U2OS OPRM1 beta-arrestin PathHunter; DMSO 0%, DAMGO 9.3 µM 100%; activation, % at 9.3 µM; hit rate 5.3% among 2,300;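 active means mean activation above the mean of DMSO-only wells plus 3 SD, cut at about 0.5% in these data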
HTR2A ag conf – mouse HTR2A agonists, beta-arrestin recruitment, confirmation, cell-based, luminescence, CHO-K1 PathHunter, triplicate; shares compounds with m5-HT2A agonist; DMSO 0%, 30 µM serotonin 100%; activation, % at 7.6 µM; hit rate 19% among 2,300; AID 624381, 2012;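 active means mean activation across triplicates above the hit threshold derived in the original primary screen, cut at about 15% in these data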
A number is an active result; - = inactive; . = no result shown.

SMILES	m5-HT2A agonist	VLA-4 inh	Exocytosis inh	V-ATPase pHluor	JMJD2C inh	MEX-5 binding	MOR ag counter	HTR2A ag conf
O=C(Nc1nnc(-c2ccncc2)o1)c1ccc(Br)s1	-	-	-	-	-	-	.	.
CN(C(=O)c1cc(COc2ccc(F)cc2Cl)on1)C1CCOC1 (stereo not given)	-	.	-	.	.	.	.	.
CSc1ccc(N2CCN(CCCNC(=O)Nc3ccccc3F)CC2)cc1	17	-	-	-	-	-	-	39
O=C(O)C1=CCCNC1	-	-	-	-	-	-	.	.
CCOC(=O)C1CCCN(C(=O)c2cccc3ccccc23)C1 (stereo not given)	17	-	-	-	-	-	-	-
Cc1ccc(S(=O)(=O)N(C)C[C@@H]2OCc3cnnn3CCCC(=O)N([C@@H](C)CO)C[C@@H]2C)cc1	-	.	-	-	.	.	.	.
Cc1cccc(C)c1NC(=O)CSc1n[nH]c(=O)n1C1CC1	-	-	-	-	-	.	.	.
CN=C(c1ccco1)n1c(=S)nc(-c2ccco2)n(C)c1=S	-	-	-	-	-	-	.	.
O=C(NCCCc1ccccc1)c1cccc(S(=O)(=O)N2CCOCC2)c1	15	-	-	-	-	.	-	-
COc1ccc(CN2CCN(C(=O)c3ccco3)CC2)c(OC)c1OC	29	-	-	-	-	-	-	78
COc1cccc(C(=O)Nc2nc(-c3ccc4c(c3)OCO4)cs2)c1	16	-	-	-	-	-	-	-
Cn1c(=O)[nH]c(=O)c2c1nc(N1CCCC1)n2CCO	22	-	-	-	-	-	-	-
COc1cccc(-n2c(-c3ccccc3)c[nH]c2=S)c1	22	-	-	-	-	-	0.5	-
CCN(CC)S(=O)(=O)c1cccc(-c2nnc(SCc3nc4ccccc4s3)o2)c1	-	-	-	-	-	-	.	.
Cc1noc(/C=C/N(C)C)c1S(=O)(=O)N(C)Cc1ccc(F)cc1	-	-	-	-	-	-	.	.
CCCN(C(=O)Cc1coc2cc(OC)ccc12)C1CCS(=O)(=O)C1 (stereo not given)	-	-	-	-	-	.	.	.
COc1cccc(CN2CCN(C(=S)NCc3ccc(Cl)cc3)CC2)c1	29.2	-	-	-	-	-	0.8	24.6
O=C1C2C3CCCC3=C3CCCC3C2C(=O)N1c1cccc(Cl)c1 (stereo not given)	-	-	-	-	-	-	.	.
COCCCNC(=O)C[C@@H]1C[C@@]2(C(=O)OC)CCCCC=C2N(CCC2=CCCCC2)C1=O	-	.	-	.	.	.	.	.
Nc1ccc2nc(-c3ccccc3)[nH]c2c1	15	-	-	-	-	-	-	-
COc1ccccc1N1CCN(C(=O)c2ccc(-c3ccc(Cl)cc3)o2)CC1	-	-	-	-	-	.	.	.
CC(C)=CC(=O)N1CC[C@@H](N2CCN(c3ccccc3F)CC2)[C@H](O)C1	17	-	-	-	-	-	-	43
COc1ccc(-n2nc(C(=O)NCC(=O)N3CCC(C)CC3)c3ccccc3c2=O)cc1	15	-	-	-	-	-	-	-
CCN(CC)C(=O)CCNS(=O)(=O)c1ccc(C)cc1	15.2	-	-	-	-	-	-	-
CCn1ccnc1CNC(=O)C1CCC(=O)N(Cc2cccc(C(F)(F)F)c2)C1 (stereo not given)	-	-	-	-	-	-	.	.
SMILES	m5-HT2A agonist	VLA-4 inh	Exocytosis inh	V-ATPase pHluor	JMJD2C inh	MEX-5 binding	MOR ag counter	HTR2A ag conf
O=C(CN1CCN(Cc2ccccc2)CC1)Nc1ccc(Cl)cc1	-	-	-	-	-	-	.	.
CC1(C)N=C(c2ccccc2)C(=O)N1	-	-	-	-	-	-	.	.
CCN1C(=O)N[C@@H](c2ccco2)C(C(C)=O)=C1C	-	-	-	-	-	-	.	.
O=C(Nc1cccnc1)c1cc(-c2ccco2)on1	20.3	-	-	-	-	-	-	-
CCC(=O)Nc1nc2c(s1)COc1ccccc1-2	18	-	-	-	-	-	-	-
CCC(C(=O)NCCc1c[nH]c2ccc(C)cc12)c1ccccc1 (stereo not given)	-	-	-	-	-	-	.	.
O=C(NCC1OCCc2ccccc21)c1ccc(NC(=O)c2ccc(Cl)cc2Cl)cc1 (stereo not given)	16	-	-	-	-	-	0.8	-
Cc1ccc(SCCNC(=O)C(C)C)cc1	16	-	-	-	-	-	-	-
O=C1C(=Cc2cccs2)C(=O)c2ccccc21	-	-	-	-	-	-	.	.
O=C(c1ccco1)N1CCN(Cc2ccccc2F)CC1	20.4	-	-	-	-	-	-	75.9
CCC1(c2ccc(F)cc2)NC(=O)N(CC(=O)Nc2ccccc2C)C1=O (stereo not given)	14.5	-	-	-	-	-	-	-
O=C1c2ccccc2/C(=C\C#Cc2ccccn2)N1c1ccccc1	-	-	-	-	-	.	.	.
Cc1cc(C)n2nc(CNS(=O)(=O)c3ccc(C(C)(C)C)cc3)nc2n1	22	.	-	.	.	.	-	-
CSc1ccccc1OCc1cc(C(=O)N2CCc3[nH]cnc3C2c2ccccn2)no1 (stereo not given)	-	-	-	-	-	-	.	.
CC(C)(C)OC(=O)NCCCCCc1nnc(SCc2c(F)cccc2Cl)o1	-	-	-	-	-	-	.	.
CCCc1ccc(NC(=O)C2CCCN(c3cnccn3)C2)cc1 (stereo not given)	-	-	-	-	-	-	.	.
CCCCc1nnc(NC(=O)CSc2nc(=O)cc(N)n2-c2ccccc2)s1	16	-	-	-	-	-	-	-
CSc1nc(C)cc(Oc2ccc(OCC(N)=O)nn2)n1	-	-	-	-	-	-	.	.
Cc1c(C(=O)NCc2cccc(C(F)(F)F)c2)sc(=O)n1Cc1ccccc1F	25	.	-	.	.	.	-	-
CCCCNC(=O)c1ccc(C)c(NC(=O)C2=C(C)OCCS2)c1	-	-	-	-	-	-	.	.
C[C@H](CO)N1C[C@H](C)[C@@H](CN(C)S(=O)(=O)c2cccs2)Oc2ccc(NC(=O)Cn3cnnn3)cc2C1=O	-	-	-	-	.	.	.	.
Cc1ccccc1CN1CCN(C(=O)c2ccco2)CC1	25.3	-	-	-	-	-	-	85.0
CC(C)Nc1nc(NC(C)C)nc(NS(=O)(=O)c2ccc(N)cc2)n1	-	-	-	-	-	-	.	.
